Assay results as given in the supplement of paper PMC11732987, “Enantioselective OTUD7B fragment discovery through chemoproteomics screening and high-throughput optimisation” (Communications Chemistry, 2025).

Legend:
Assay in all cases: log2 ratio of Biotin-Ahx-Ub-VS probe labelling (fragment/DMSO); higher = less target engagement (more negative = stronger competition), active = hit call of the paper (q ≤ 0.05, log2 ratio ≤ -1)
Conditions in all cases: compound concentration: 200 uM; treatment time: 3 h
[1] = target: T1, USP19 (UniProt O94966)
T1 sequence (whole entry): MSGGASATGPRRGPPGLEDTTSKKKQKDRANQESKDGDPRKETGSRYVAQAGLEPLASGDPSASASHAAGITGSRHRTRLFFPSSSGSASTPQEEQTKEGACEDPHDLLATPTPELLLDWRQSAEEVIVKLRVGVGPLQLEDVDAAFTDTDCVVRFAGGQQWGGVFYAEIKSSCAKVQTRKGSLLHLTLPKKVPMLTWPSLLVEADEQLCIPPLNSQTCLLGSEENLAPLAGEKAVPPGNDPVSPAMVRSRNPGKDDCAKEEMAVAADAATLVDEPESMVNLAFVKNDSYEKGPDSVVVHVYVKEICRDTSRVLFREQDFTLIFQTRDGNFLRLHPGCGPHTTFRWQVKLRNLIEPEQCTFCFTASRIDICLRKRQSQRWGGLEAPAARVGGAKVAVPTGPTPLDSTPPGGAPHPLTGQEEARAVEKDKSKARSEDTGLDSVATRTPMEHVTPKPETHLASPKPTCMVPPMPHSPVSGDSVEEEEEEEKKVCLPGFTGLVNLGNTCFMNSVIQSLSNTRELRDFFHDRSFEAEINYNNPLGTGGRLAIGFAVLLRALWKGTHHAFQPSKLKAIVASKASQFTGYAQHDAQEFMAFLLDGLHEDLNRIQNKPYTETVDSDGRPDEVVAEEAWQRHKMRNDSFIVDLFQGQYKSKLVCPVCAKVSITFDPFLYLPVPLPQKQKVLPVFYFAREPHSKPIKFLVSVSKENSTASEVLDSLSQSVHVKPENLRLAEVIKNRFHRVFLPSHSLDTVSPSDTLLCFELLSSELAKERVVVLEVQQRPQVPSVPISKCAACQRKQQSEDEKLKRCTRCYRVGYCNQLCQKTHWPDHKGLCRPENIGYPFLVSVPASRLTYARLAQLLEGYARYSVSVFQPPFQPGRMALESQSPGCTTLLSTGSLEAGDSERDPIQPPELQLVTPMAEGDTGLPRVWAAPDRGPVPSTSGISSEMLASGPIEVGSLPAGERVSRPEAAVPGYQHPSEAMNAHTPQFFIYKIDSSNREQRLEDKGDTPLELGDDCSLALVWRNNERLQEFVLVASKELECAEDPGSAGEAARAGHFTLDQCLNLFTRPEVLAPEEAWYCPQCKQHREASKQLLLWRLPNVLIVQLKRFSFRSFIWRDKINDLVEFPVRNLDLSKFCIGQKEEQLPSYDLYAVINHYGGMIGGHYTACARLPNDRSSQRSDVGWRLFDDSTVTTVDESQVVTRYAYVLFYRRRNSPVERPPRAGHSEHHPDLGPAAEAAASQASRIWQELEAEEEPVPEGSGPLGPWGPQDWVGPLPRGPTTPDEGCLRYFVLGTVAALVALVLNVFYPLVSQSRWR
Outline: (§1)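 HEK293T lysate, 495 µg per sample in Tris/CHAPS/IGEPAL buffer with protease inhibitors, was treated in triplicate with fragment at 200 µM or vehicle for 3 h and then with Biotin-Ahx-Ub-VS at 0.5 µM final for 1 h. Labelled DUBs were NeutrAvidin-enriched, digested with LysC and trypsin, and run by diaPASEF LC-MS/MS. Spectronaut label-free quantities were global-median-normalised, and values are average log2 fragment/vehicle ratios by unpaired t-test on proteins with ≥2 unique peptides.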

[2] = target: T2, USP22 (UniProt Q9UPT9)
T2 sequence (whole entry): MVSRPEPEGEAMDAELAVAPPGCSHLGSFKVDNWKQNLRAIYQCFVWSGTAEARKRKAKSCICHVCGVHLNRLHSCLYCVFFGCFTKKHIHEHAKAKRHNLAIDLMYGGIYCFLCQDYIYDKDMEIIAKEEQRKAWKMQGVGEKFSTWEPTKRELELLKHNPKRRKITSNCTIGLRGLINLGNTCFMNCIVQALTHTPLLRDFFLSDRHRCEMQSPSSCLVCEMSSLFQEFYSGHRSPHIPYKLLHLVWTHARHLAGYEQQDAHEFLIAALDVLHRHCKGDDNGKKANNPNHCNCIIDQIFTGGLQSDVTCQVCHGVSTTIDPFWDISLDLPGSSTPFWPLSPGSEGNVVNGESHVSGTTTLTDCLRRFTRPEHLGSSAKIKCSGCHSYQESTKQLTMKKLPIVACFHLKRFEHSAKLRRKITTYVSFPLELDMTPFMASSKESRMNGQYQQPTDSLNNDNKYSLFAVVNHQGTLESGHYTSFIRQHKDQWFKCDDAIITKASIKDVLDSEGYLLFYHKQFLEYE
Outline: as §1

[3] = target: USP24 (UniProt Q9UPU5)
Sequence of USP24 (Q9UPU5 whole entry): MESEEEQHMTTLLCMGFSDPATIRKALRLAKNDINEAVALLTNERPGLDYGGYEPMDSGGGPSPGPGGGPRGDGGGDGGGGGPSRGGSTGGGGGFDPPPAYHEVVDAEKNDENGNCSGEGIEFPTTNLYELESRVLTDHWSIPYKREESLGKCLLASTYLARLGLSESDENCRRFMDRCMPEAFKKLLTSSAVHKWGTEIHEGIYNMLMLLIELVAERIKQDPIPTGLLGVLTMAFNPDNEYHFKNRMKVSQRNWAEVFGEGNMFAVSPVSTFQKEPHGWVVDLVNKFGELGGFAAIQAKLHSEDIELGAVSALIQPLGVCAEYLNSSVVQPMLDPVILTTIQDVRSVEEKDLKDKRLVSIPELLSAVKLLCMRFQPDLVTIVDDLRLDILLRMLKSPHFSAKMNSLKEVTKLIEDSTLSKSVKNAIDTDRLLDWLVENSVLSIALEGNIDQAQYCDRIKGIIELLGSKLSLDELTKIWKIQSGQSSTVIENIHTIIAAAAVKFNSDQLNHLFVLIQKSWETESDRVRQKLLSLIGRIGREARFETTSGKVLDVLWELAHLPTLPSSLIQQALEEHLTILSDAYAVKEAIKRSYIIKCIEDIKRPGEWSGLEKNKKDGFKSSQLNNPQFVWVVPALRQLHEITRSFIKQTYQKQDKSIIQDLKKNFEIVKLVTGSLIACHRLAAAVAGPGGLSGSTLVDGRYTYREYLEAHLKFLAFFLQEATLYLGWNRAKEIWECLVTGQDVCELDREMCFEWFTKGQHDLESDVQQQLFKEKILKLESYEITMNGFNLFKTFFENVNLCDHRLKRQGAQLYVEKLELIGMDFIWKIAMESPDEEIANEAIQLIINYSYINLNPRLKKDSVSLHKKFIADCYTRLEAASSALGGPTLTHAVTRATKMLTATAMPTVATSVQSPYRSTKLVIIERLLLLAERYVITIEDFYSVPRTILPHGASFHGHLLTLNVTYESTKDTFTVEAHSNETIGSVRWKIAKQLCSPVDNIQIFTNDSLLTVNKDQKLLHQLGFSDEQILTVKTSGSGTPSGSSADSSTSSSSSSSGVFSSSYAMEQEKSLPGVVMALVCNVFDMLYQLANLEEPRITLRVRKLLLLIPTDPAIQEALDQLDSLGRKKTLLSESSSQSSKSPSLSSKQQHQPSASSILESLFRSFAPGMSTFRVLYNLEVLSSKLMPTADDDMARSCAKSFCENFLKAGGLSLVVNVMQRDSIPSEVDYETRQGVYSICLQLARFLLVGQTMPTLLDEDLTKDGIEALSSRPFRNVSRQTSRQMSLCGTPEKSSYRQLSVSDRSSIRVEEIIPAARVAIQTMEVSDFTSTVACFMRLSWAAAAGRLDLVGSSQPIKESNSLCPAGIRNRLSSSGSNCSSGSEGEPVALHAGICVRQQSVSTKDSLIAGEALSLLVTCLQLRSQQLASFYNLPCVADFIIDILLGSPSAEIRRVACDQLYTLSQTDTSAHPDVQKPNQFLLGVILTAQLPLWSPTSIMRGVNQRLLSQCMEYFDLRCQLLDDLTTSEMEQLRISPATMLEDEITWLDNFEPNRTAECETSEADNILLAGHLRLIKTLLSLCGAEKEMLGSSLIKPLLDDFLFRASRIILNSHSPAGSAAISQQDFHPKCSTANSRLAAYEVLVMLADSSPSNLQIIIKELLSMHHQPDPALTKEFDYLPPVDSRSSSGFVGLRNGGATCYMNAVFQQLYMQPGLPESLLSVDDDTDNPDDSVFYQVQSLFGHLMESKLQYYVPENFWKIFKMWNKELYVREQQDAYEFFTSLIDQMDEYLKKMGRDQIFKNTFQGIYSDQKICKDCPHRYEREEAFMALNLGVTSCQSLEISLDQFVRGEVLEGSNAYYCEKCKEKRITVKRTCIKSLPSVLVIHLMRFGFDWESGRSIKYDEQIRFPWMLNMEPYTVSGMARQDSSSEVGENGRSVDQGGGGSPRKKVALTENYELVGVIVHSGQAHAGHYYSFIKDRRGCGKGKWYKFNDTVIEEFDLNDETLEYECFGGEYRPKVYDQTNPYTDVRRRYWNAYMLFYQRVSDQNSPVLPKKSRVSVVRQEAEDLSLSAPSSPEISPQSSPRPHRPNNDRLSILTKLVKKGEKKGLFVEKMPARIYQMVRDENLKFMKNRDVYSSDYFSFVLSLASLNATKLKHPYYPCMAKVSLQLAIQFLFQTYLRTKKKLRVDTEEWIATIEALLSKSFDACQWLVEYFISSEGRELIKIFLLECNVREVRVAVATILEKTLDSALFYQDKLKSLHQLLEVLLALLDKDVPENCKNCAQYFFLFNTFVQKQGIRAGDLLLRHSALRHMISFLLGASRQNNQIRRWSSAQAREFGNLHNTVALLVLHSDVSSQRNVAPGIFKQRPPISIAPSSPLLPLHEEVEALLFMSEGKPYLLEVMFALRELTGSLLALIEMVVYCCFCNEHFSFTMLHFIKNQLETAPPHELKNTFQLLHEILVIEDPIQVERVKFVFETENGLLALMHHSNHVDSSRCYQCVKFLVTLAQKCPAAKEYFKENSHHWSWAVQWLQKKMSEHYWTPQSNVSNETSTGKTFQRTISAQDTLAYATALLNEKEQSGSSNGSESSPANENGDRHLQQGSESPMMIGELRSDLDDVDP
Outline: as §1

[4] = target: T3, USP25 (UniProt Q9UHP3)
T3 sequence (whole entry): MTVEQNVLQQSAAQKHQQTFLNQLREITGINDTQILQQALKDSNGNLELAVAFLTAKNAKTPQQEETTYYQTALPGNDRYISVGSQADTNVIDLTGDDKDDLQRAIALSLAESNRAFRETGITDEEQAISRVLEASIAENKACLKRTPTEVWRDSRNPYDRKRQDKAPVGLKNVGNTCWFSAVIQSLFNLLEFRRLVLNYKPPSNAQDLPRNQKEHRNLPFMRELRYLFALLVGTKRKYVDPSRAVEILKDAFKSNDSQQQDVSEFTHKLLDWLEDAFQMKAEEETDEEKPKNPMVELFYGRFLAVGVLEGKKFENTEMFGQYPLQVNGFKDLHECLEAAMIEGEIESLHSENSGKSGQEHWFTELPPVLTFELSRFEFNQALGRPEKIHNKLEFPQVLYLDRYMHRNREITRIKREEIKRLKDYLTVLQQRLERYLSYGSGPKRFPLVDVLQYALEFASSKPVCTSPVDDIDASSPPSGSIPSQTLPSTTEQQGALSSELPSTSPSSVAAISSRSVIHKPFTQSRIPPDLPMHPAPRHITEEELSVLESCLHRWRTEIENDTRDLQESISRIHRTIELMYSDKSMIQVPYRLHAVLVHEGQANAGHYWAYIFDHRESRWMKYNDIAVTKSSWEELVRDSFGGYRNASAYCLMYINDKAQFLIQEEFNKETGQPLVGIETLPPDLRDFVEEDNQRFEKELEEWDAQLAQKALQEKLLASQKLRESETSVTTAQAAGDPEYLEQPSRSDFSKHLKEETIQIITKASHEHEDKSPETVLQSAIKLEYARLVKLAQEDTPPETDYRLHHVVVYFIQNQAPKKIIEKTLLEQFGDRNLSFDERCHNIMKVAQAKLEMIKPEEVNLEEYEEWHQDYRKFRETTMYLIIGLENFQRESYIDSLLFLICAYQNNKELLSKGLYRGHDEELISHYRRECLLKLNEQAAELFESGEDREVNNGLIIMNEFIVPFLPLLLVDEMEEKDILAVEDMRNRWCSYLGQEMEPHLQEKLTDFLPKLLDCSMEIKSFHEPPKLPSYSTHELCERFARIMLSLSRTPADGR
Outline: as §1

[5] = target: T4, USP28 (UniProt Q96RU2)
T4 sequence (whole entry): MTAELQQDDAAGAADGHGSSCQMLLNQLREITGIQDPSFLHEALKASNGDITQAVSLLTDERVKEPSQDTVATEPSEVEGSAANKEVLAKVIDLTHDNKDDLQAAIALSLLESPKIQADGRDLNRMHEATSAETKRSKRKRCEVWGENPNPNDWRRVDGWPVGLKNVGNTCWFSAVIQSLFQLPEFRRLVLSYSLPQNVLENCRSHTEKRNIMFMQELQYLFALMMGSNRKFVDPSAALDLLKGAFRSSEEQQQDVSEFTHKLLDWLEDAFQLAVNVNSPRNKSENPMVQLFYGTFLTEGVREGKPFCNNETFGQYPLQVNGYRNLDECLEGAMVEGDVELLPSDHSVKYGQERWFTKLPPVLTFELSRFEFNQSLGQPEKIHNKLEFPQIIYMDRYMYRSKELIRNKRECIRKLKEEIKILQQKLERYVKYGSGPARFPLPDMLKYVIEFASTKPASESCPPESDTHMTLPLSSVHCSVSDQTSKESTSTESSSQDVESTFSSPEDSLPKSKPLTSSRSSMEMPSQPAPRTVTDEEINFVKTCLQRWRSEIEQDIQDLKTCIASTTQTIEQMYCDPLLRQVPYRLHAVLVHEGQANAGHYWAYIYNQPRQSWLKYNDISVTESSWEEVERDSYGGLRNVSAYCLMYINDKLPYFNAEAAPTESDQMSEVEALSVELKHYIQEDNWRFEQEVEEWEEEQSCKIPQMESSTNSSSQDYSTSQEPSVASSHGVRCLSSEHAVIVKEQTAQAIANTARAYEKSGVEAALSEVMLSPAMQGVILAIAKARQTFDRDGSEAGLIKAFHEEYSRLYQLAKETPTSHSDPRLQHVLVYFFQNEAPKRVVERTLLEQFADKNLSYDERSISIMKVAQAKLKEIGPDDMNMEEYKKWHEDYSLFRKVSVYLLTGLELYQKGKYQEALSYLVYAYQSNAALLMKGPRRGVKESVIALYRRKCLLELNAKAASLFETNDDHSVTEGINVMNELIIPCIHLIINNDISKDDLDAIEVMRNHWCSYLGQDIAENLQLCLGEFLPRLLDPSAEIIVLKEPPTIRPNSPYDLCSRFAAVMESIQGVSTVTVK
Outline: as §1

Measured: log2 ratio of Biotin-Ahx-Ub-VS probe labelling

O=C(CCl)Nc1nnc(CC(F)(F)F)o1
inactive: [1] -0.39 | [2] -0.0202 | [3] -0.372 | [4] -0.777 | [5] -0.479
